NS1 function inh = qHTS Assay for Inhibitors of Influenza NS1 Protein Function; hit rate 0.4% among 270,000; AID 2326, 2010; Potency, µM (top dose mostly 46.1 µM), for the others: at the top dose activity, positive = more growth; note: actives are rising curves; nearly all actives have a fitted effect of over 50% in size
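A cell-based growth assay was used: compounds that relieve NS1-induced slow growth of budding yeast raise OD600. Assay medium was yeast nitrogen base with ammonium sulphate and -URA supplement, pH 6.0, with 2% galactose.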
Pf growth 48h = Primary qHTS for delayed death inhibitors of the malarial parasite plastid, 48 hour incubation; hit rate 5.9% among 310,000; P. falciparum luciferase growth in erythrocytes, 48 h; Potency, µM (series often up to 28.7 µM), inactives show top-dose activity change, negative = inhibition, usual class: inhibitors; active = well fitted inhibition curve with a large enough effect; inconclusive = small, poorly fitted or top-dose-only effect, or another doubt; inactive = no such curve, though single readings can be large or run the other way; note: % is set by controls: 0 for no effect and ±100 for the full control effect
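Read-out is firefly luciferase luminescence from an integrated reporter in P. falciparum, so falling signal marks reduced parasite growth. Infected erythrocytes were at 2% hematocrit and 0.1% parasitemia (final) in Albumax-supplemented RPMI 1640.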
Pf growth 96h = Primary qHTS for delayed death inhibitors of the malarial parasite plastid, 96 hour incubation. P. falciparum luciferase reporter growth, 96 h. Potency, µM (series often up to 28.7 µM), for the others: at the highest dose activity change, negative = inhibition, actives largely listed as inhibitors. hit rate 6.9% among 320,000. AID 504834, 2011; active = well fitted inhibition curve with a large enough effect; inconclusive = small, poorly fitted or top-dose-only effect, or another doubt; inactive = no such curve, though single readings can be large or run the other way; note: % is set by controls: 0 for no effect and ±100 for the full control effect
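Compounds incubated with erythrocytes infected by luciferase-expressing P. falciparum (2% hematocrit, 0.05% parasitemia final) for 96 hours, 37 C in 5% CO2. Growth inhibition scored as decreased luciferase luminescence.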
RE007 growth inh = qHTS Assay for Inhibitors of the HIV-1 protein Vpr | hit rate 0.21% among 360,000 | Potency, µM (doses to about 92.2 µM), without a hit: top-dose activity change, negative = less growth, actives largely listed as inhibitors | AID 651644, 2012 | S. pombe RE007 Vpr strain, BacTiter-Glo ATP luminescence, 24 h; active = well fitted falling curve with a large enough effect; inconclusive = small, poorly fitted or top-dose-only effect; inactive = no such curve, though single readings can be large or run the other way; note: % is set by controls: 0 for no effect and ±100 for the full control effect; nearly all actives have a fitted effect of over 50% in size
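Fission yeast RE007 carrying one integrated HIV-1 vpr copy, seeded at OD 0.01 in PMG+AL medium with 23 nL pinned compound. Grown 24 h at 30 degrees; viability read by BacTiter-Glo luminescence after 5 min.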
SARS PLpro yeast = qHTS of Yeast-based Assay for SARS-CoV PLP | hit rate 0.19% among 330,000 | Potency, µM (series often up to 32.9 µM), for the others: at the highest dose activity, positive = growth rescue, hits mostly activators | S. cerevisiae expressing SARS-CoV PLpro, growth rescue; note: 0% is about no effect; nearly all actives have a fitted effect of over 55% in size
Starred values were filed as active, the others as inactive; [ ] = dose if it differs, or a comment. Shown are actives, neighbours in structure and some others; about 9.5% of the full set was active somewhere. Unless noted, calls come from the whole dose curve. Potency is the fitted concentration of half-maximal effect.

`CC(C)CC(C(=O)NCC1CCCO1)N(C(=O)Cn1nnc(-c2ccc(F)cc2)n1)c1ccccc1F` (stereo not given) gave NS1 function inh -6%, Pf growth 48h inconclusive, Pf growth 96h 44%, RE007 growth inh 3% and SARS PLpro yeast 0%.
`CC1CCCC(C)N1C(=O)COC(=O)COc1ccc(C#N)cc1` (stereo not given) gave RE007 growth inh 1% and SARS PLpro yeast 4%.
O=S(=O)(Nc1ccc(Cl)c(Cl)c1)N1CCOCC1 was read as NS1 function inh -9%, Pf growth 48h 7%, Pf growth 96h 4.7µM*, RE007 growth inh 8% and SARS PLpro yeast -1%.
For Cn1c(=O)c([N+](=O)[O-])c(-n2cnc3ccccc32)c2ccccc21 the results were NS1 function inh 0%, Pf growth 48h 0%, Pf growth 96h 0%, RE007 growth inh 0% and SARS PLpro yeast 0%.
`CCC(=O)N1CCC1(C)C(=O)Nc1ccc(C)c(C)c1` (stereo not given) gave RE007 growth inh 7%[18.4 µM].
Cc1cc(NC(=O)CCC(=O)N(Cc2ccco2)C2(C(=O)NC3CCCCC3)CCCC(C)C2)no1 (stereo not given) was read as NS1 function inh 8%, Pf growth 48h -28%, Pf growth 96h inconclusive, RE007 growth inh -9% and SARS PLpro yeast 0%.
Screening Cc1nn(-c2ccccc2)c(C)c1/C=N/NC(=O)CSc1nnc(SCc2cccc3ccccc23)s1 returned NS1 function inh 24%, Pf growth 48h -26%, Pf growth 96h 10µM*, RE007 growth inh 21% and SARS PLpro yeast 6%.
`CC1(C)C(=O)OC(c2cccn2-c2cccc([N+](=O)[O-])c2)C2(CCCCC2)C1=O` (stereo not given) gave NS1 function inh -11%, Pf growth 48h 13µM*, Pf growth 96h -25% and SARS PLpro yeast -87%.
COCc1c(C(=O)NC(C)c2ccc(S(N)(=O)=O)cc2)oc2ccccc12 (stereo not given) was read as NS1 function inh 8%, Pf growth 48h 11%, Pf growth 96h 4%, RE007 growth inh 5% and SARS PLpro yeast 3%.
Screening CCC(C(=O)NC1CCCC1)n1c(-c2cc3ccccc3[nH]2)nc2ccccc21 (stereo not given) returned RE007 growth inh -1%.
`Cc1cc(C)cc(N2C(=O)CN(Cc3ccccc3)C2=S)c1` gave NS1 function inh 7%, Pf growth 48h 15µM*, Pf growth 96h 4.7µM*, RE007 growth inh 1% and SARS PLpro yeast -2%.
COc1ccc(O)c(C(=O)c2cc(C#N)c(=O)n(-c3c(C)n(C)n(-c4ccccc4)c3=O)c2)c1 was read as NS1 function inh 9%, Pf growth 48h inconclusive, Pf growth 96h 9.3µM*, RE007 growth inh 12% and SARS PLpro yeast 1%.
For CC(=O)N1CCc2c(sc(NC(=O)C3CCN(S(=O)(=O)c4cccs4)CC3)c2C(N)=O)C1 the results were Pf growth 48h 12µM*, Pf growth 96h inconclusive, RE007 growth inh 13% and SARS PLpro yeast 4%.
Screening Cc1ccc(-c2nn3c(C)nnc3s2)cc1NC(=O)c1cccs1 returned NS1 function inh 4%, Pf growth 48h inconclusive, RE007 growth inh -8% and SARS PLpro yeast -6%.
For CCOC(=O)c1c(NC(=O)CSc2nnc(C)s2)sc2c1CCCCC2 the results were NS1 function inh -1%, Pf growth 48h -17%, Pf growth 96h 17%, RE007 growth inh 3% and SARS PLpro yeast -9%.
Screening COCCNC(=O)c1ccc(N2CC3CC(C2)c2cccc(=O)n2C3)c(NC(=O)c2ccc(C(C)(C)C)cc2)c1 (stereo not given) returned RE007 growth inh -5%.
Cc1ccc(S(=O)(=O)N2CCC(=O)N(C(COCc3cccc(C(F)(F)F)c3)C(C)C)CC2)cc1 (stereo not given) was read as NS1 function inh -34%, Pf growth 48h inconclusive, Pf growth 96h 10µM*, RE007 growth inh 8% and SARS PLpro yeast -9%.
Screening O=C(C(=O)N1CCCCC1)c1cn(CC(=O)N2CCCCCC2)c2ccccc12 returned NS1 function inh 15%, Pf growth 48h inconclusive, Pf growth 96h 12µM*, RE007 growth inh -3% and SARS PLpro yeast 6%.
For C[C@H](CO)N1C[C@H](C)[C@@H](CN(C)S(=O)(=O)c2ccc(-n3cccn3)cc2)OCc2cn(nn2)CCCC1=O the results were RE007 growth inh 7%.
For CC1CCC(NC(=O)CN2C(=O)NC(C)(C)C2=O)CC1 (stereo not given) the results were Pf growth 48h 18%, Pf growth 96h 5%, RE007 growth inh 6% and SARS PLpro yeast 4%.
CC(=O)c1ccc2c(c1)N(Cc1ccccc1Cl)C(=O)C(C)S2 (stereo not given) was read as RE007 growth inh 17%.
Cc1ccc(CNC(=O)CCc2cn(C)c3ccccc23)cc1 was read as NS1 function inh -7%, Pf growth 48h 17%, Pf growth 96h 13µM*, RE007 growth inh -4% and SARS PLpro yeast -3%.
Screening Cc1cc(OCC(=O)Nc2ncn[nH]2)ccc1Cl returned Pf growth 48h 88%, Pf growth 96h 1.9µM*, RE007 growth inh 8% and SARS PLpro yeast 2%.
`O=C(c1c(F)cccc1F)N1CCN(c2ccccc2F)CC1` gave NS1 function inh -19%, Pf growth 48h 6%, Pf growth 96h -7%, RE007 growth inh -10% and SARS PLpro yeast 10%.
Screening COc1ccc(NC(=O)c2ccc(Cl)c(S(=O)(=O)N3CCc4ccccc4C3)c2)cn1 returned NS1 function inh inconclusive, Pf growth 48h 1.9µM*, RE007 growth inh -1% and SARS PLpro yeast -10%.
`Cc1ccc(-c2nc3c(c(=O)c4ccccc4n3C)c(=O)n2-c2ccccc2)cc1` gave NS1 function inh 21%, Pf growth 48h -4%, Pf growth 96h inconclusive, RE007 growth inh -7% and SARS PLpro yeast 5%.
For c1ccc(Nc2nc(-c3ccccc3)nc3ccccc23)cc1 the results were NS1 function inh -105%, Pf growth 48h 9%, Pf growth 96h 329%, RE007 growth inh -26% and SARS PLpro yeast -6%.
Screening O=C(NN(C(=O)c1ccccc1)c1ccccc1)c1ccccc1 returned NS1 function inh 5%, Pf growth 48h inconclusive, Pf growth 96h 27%, RE007 growth inh 17% and SARS PLpro yeast 0%.
Screening COc1ccc(N2c3ccccc3CN(Cc3ccccc3)CC2Cc2cc(OC)c(OC)c(OC)c2)cc1 (stereo not given) returned RE007 growth inh 0%.
For CC1(C)COC(c2ccc(F)c([N+](=O)[O-])c2)=N1 the results were NS1 function inh 9%, Pf growth 48h 6%, Pf growth 96h inconclusive, RE007 growth inh -4% and SARS PLpro yeast 18%.
`CCCCC(=O)NC(=S)Nc1cccc(C(=O)O)c1` gave NS1 function inh 0%, Pf growth 48h 34%, Pf growth 96h inconclusive, RE007 growth inh -10% and SARS PLpro yeast -1%.
`COc1ccccc1Nc1nc(C)cc(C)n1` gave NS1 function inh 2%, Pf growth 48h 1%, Pf growth 96h inconclusive, RE007 growth inh -6% and SARS PLpro yeast 26%.
For O=C(CCN1C(=O)S/C(=C\c2ccccc2)C1=O)NC1CCS(=O)(=O)C1 (stereo not given) the results were NS1 function inh -3%, Pf growth 48h -7%, Pf growth 96h 12µM*, RE007 growth inh -8% and SARS PLpro yeast inconclusive.

Screens: PubChem BioAssay, National Center for Advancing Translational Sciences (NCATS)
